Rows were chosen to be rich in hits. Some 6% of all compounds tested hit in one or more screens of this group.
D1 PAM = Potentiators of Human D1 Dopamine Receptor: qHTS | HEK293 TREx D1 cells, calcium flux, dopamine EC20 potentiation | D(1A) dopamine receptor (Homo sapiens), P21728 | AID 504651, 2011 | potentiation, % at 10 µM | 0.036% of 360,000 active; in the data active means potentiation above about 30%
Target sequence (P21728 whole entry, looked up): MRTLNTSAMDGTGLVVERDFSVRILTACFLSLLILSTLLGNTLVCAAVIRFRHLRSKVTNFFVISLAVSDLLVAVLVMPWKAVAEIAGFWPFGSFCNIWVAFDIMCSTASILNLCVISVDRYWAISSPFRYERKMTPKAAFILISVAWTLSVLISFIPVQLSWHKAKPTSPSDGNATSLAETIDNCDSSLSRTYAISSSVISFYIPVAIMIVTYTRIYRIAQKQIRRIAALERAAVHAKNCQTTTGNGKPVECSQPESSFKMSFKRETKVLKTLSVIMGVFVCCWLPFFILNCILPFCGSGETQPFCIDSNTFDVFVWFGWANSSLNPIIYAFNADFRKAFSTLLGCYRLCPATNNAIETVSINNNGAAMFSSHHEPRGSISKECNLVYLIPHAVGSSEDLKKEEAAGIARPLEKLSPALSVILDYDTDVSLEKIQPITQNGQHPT
D3 ag = qHTS of D3 Dopamine Receptor Agonist: qHTS | max activation, % | 0.58% of 410,000 active | D(3) dopamine receptor (Homo sapiens), P35462 | D3R DiscoveRx beta-arrestin cells, luminescence, 90 min; in the data active means max activation above about 30%
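Agonist-mode cell screen: cells plated at 1500/well and incubated overnight at 37 °C, then exposed to library compounds for 90 min at 37 °C. Detection reagent was added for 30–60 min at room temperature, and luminescence was read.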
D1 antag = Antagonist of Human D 1 Dopamine Receptor: qHTS | D(1A) dopamine receptor (Homo sapiens), P21728 | HEK293 TREx D1 cells, calcium flux, dopamine EC80; hits give low values | activity change, negative = inhibition, % at 10 µM | 3.2% of 360,000 active; in the data active means activity change below about -30%
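Calcium flux readout: force-coupled, inducible Hek293 Trex D1 line, cells induced overnight at 30 C with tetracycline, dye-loaded 30–90 min at RT. Antagonism scored against EC80 dopamine challenge given 180 s after compound.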
D1 ag = Allosteric Agonists of the Human D1 Dopamine Receptor: qHTS; HEK293 T-REx D1 cells, calcium flux, agonist mode; activation, % at 2 µM; 1% of 360,000 active; in the data active means activation above about 30%
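Inducible HEK293 T-REx D1 cells, force-coupled to calcium signalling, were plated at 4000 cells/well with tetracycline and held overnight at 30 C. After no-wash calcium dye loading, compound-evoked calcium rise over 180 s flagged agonists.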
D3 antag = qHTS of D3 Dopamine Receptor Antagonist: qHTS | max response, negative = inhibition, % | 2.5% of 360,000 active | D3R cells, DiscoveRx beta-arrestin luminescence, antagonist mode; hits give low values | D(3) dopamine receptor (Homo sapiens), P35462; in the data active means max response below about -50%; inconclusive means no clear call, values can overlap the other calls
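Cells expressing the human receptor were seeded at 1500 cells/well, incubated overnight at 37 degrees C in 5% CO2, then exposed to library compounds with dopamine controls for 90 minutes at 37 degrees C before luminescent detection.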
BCR signal inh = qHTS Assay to Find Inhibitors of Chronic Active B-Cell Receptor Signaling; 0.05% of 340,000 active; AID 493014, 2011; ABC-DLBCL IkBa-CBG/CBR reporter, luminescence ratio, 4 h; Potency, µM (highest dose often 46.1 µM), most hits filed as inhibitors; active means well fitted inhibition curve with a large enough effect in the signal ratio, with a control signal flat, not every such curve was filed as active; inconclusive means small, poorly fitted or top-dose-only effect, or effect the other way, or a change in a side signal; the % refers to the signal ratio
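TMD8 ABC-DLBCL cells carrying doxycycline-inducible green luciferase fused to IkappaBalpha plus unfused red luciferase were exposed to compounds (up to 46 uM) for 4 hrs at 37C. Activity came from the overlap-corrected green/red luminescence ratio.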
Large screens that a line does not name were inactive.

CC(C)Oc1ccc(CNC(=O)c2ccc(Cn3c(=O)c4cccn4c4cccnc43)cc2)cc1	none (no result: D3 antag, BCR signal inh)
C=CCN1CCc2c(cc(O)c(O)c2Br)[C@@H](c2ccccc2)C1	D3 ag 82.8 (no result: D1 PAM, D1 antag, D1 ag, BCR signal inh)
CCOc1ccccc1N1CCN(C(=O)/C=C/c2cccc([N+](=O)[O-])c2)CC1	none
COc1ccc(C)cc1NC(=O)CCN1CCN(c2ccccc2)CC1	D3 ag 39, D3 antag inconclusive
CCn1c(SCC(=O)Nc2ccc3c(c2)OCO3)nnc1-c1cnccn1	D1 antag -32
O=C(c1cccc(S(=O)(=O)Nc2ccccc2Cl)c1)N1CCC1	D3 antag -59
COC(=O)c1ccc(NC(=O)Cc2ccc(F)cc2)cc1	D1 antag -30
CO[C@@H]1[C@@H](O[C@@H]2O[C@H](C)[C@@H](O[C@H]3C[C@@](C)(O)[C@@H](O)[C@H](C)O3)[C@H](N(C)C)[C@H]2O)[C@@H](CC=O)C[C@@H](C)[C@@H](O[C@@H]2CC[C@H](N(C)C)[C@@H](C)O2)/C=C/C=C/C[C@@H](C)OC(=O)C[C@H]1OC(C)=O	none (no result: D1 PAM, D1 antag, D1 ag, D3 antag, BCR signal inh)
COc1cccc(-c2nn(C)c3sc(C(=O)NCCCN(C)Cc4ccccc4)cc23)c1	D3 antag -53
C[C@@H]1C=C(C(=O)N2CCN(Cc3ccc4c(c3)OCO4)CC2)O[C@H](OCCCCO)C1	D1 antag -38, BCR signal inh inconclusive
CCOc1ccc(NCc2cccn2-c2nnc(N3CCC(C(=O)NCc4ccccc4Cl)CC3)s2)cc1	none (no result: D3 antag, BCR signal inh)
CC(CCc1ccccc1)NC(=O)COC(=O)c1ccc(S(C)(=O)=O)c([N+](=O)[O-])c1 (stereo unspecified)	D3 antag -78, BCR signal inh inconclusive
O=C(COC(=O)c1ccccc1OCC(=O)Nc1ccc(Br)cc1)Nc1ccccc1	D3 antag -51
COc1cc(/C=C2\SC(=S)N(Nc3ncc(C(F)(F)F)cc3Cl)C2=O)ccc1O	D1 ag 96.6, D3 antag inconclusive, BCR signal inh inconclusive
CCOC(=O)C1CCN(c2ccc(C(N)=O)cc2[N+](=O)[O-])CC1	D1 antag -33
CCCCCCN1C[C@@H](n2cc(-c3ccc(F)cc3)nn2)[C@H](O)C[C@@H]1c1ccc(Cl)cc1	none (no result: D1 PAM, D1 antag, D1 ag, BCR signal inh)
CCN(CC)S(=O)(=O)c1cc(OC)ccc1N=Nc1ccc(O)c2ncccc12	D3 antag -108
COc1cc(NC(=O)CN2CCN(c3ccccc3F)CC2)c(C)cc1[N+](=O)[O-]	BCR signal inh inconclusive
Cc1cc(N/N=C/c2ccc(O)c(C)c2O)nc(-c2ccccc2O)n1	D1 antag -32, BCR signal inh inconclusive
COc1ccc2c(c1)c(=O)c(C(=O)c1ccc(F)cc1)cn2CC(=O)Nc1ccc2c(c1)OCCO2	none (no result: D3 antag, BCR signal inh)
COc1ccc(NC(=O)c2cc(C3CCCCN3C(=O)c3ccc(NC(C)=O)cc3)on2)c(C)c1 (stereo unspecified)	none (no result: D1 PAM, D1 antag, D1 ag, BCR signal inh)
Cc1ccc(S(=O)(=O)N2CCC(C(=O)NCC3CCCCC3)CC2)cc1	D3 antag -65
CCCCN(C(=O)C1CC(=O)N(c2ccc3c(c2)OCCO3)C1)c1c(N)n(CCCC)c(=O)[nH]c1=O (stereo unspecified)	none
COc1ccc(C2CC=C(C(C)=O)CN2S(=O)(=O)c2ccccc2)cc1 (stereo unspecified)	none (no result: D1 PAM, D1 antag, D1 ag, BCR signal inh)
COc1cccc(C2=Cc3ccc(F)cc3C(CC(C)=O)N2c2ccc(C#CC3(O)CCCCC3)cc2)c1 (stereo unspecified)	none (no result: D1 PAM, D1 antag, D1 ag, BCR signal inh)
O=C1c2ccccc2C2(c3ccccc3)N1CCN2C(=O)C(Cl)(Cl)Cl (stereo unspecified)	none
COc1ccc(CCC(=O)N2c3ccccc3N=C(c3ccc(C(F)(F)F)cc3)C2C(=O)NC(C)(C)C)cc1 (stereo unspecified)	none (no result: D1 PAM, D1 antag, D1 ag, BCR signal inh)
O=C(O)C(c1ccccc1)N1C(=O)/C(=C\c2ccc(-c3ccc(Br)cc3)o2)SC1=S (stereo unspecified)	D1 ag 66
CCN(CC)CCN(C(=O)c1ccc(C(=O)c2ccccc2)cc1)c1nc2cc3c(cc2s1)OCO3	none
O=C(C1=C[C@@H](c2csc3ccccc23)C[C@@H](OCc2ccc(CO)cc2)O1)N1CCN(Cc2ccccc2)CC1	D3 antag -52.6, BCR signal inh inconclusive
COc1ccc(C2(C(=O)Nc3ccc(C)cc3)CCOCC2)cc1	BCR signal inh inconclusive
COc1ccccc1CNc1nc(-c2ccco2)nn1S(=O)(=O)c1ccc2ccccc2c1	none (no result: D3 antag, BCR signal inh)
